The values that follow come from PubChem BioAssay (Tox21).

Records with an inconclusive call do not appear. Entries that show only a call come without a potency. The source made the active and inactive calls. Calls follow the shape of the dose curve; as a rule, active = well fitted cell-killing curve with a large enough effect in the repeat runs; inconclusive = weak or mixed curves, or effect the other way; inactive = no such curve, though single readings can be large or run the other way.
Potency is read from the fitted curve at half-maximal effect.

A short description of the experiment: qHTS assay for identifying genotoxic compounds that show differential cytotoxicity against isogenic chicken DT40 cell lines with known DNA damage response pathways - Rev3 mutant cell line (AID 743014). Also: nearly all actives have a fitted effect of over 55% in size. Conditions: chicken DT40 Rev3-/- viability, CellTiter-Glo, 40 h; series mostly up to 68.4 µM. From the text:
National Center for Advancing Translational Sciences [NCATS]
NIH Chemical Genomics Center [NCGC]
U.S. Environmental Protection Agency [EPA]
National Institutes of Environmental Health Sciences [NIEHS]
National Toxicology Program [NTP]
U.S. Food and Drug Administration [FDA]
DNA repair pathways play a critical role in cellular homeostasis by repairing DNA damage induced by endogenous processes and xenobiotics. Isogenic chicken DT40 cell lines deficient in different DNA repair pathways can be used to identify genotoxic compounds and aid in characterizing the nature of the DNA damage induced. Two DNA repair-deficient cell lines with disrupted genes, Rad54/Ku70 or Rev3, were used to screen the Tox21 10K compound library. Possible genotoxicity was based on the presence of a significant increase in cytotoxicity in one or more of the DNA repair-deficient cell lines compared to that observed in the parental DNA repair-proficient cell line. CellTiter Glo viability assay (Promega, Madison, WI) was used to measure cell viability in these cells after compound treatment. This assay includes the data from the Rev3 mutant cell line.
Tox21 Assay Protocol Summary:
300 DT40 mutant cells in 5 uL/well were dispensed into white, solid-bottom 1536-well plates using a Multidrop Combi (ThermoFisher Scientific, Waltham, MA) dispenser. After the assay plates were incubated at 37 C/5% CO2 for approximately 0.5 hour, 23 nL of compounds dissolved in DMSO, positive controls or DMSO only was transferred into the assay plate by a pintool work station (Kalypsys, San Diego, CA). The assay plates were incubated at 37 C/5% CO2 for 40 hours. After 5 uL per well of CellTiter-Glo reagent was added into each well of the assay plates, the plates were incubated for 30 min at room temperature and the luminescence intensity of the plates was measured using a ViewLux (PerkinElmer, Shelton, CT) plate reader.
Background: qHTS replaces the single test concentration by a dilution series.
Regarding `C=CC(=O)[O-].C=CC(=O)[O-].[Zn+2]`, the Potency result was “inactive”.
Turning to `C=C/C(C)=C/C/C=C(\C)CCC=C(C)C`, the Potency was 61.1 µM (active).
Turning to `CC[N+](CC)(CCNC(=O)C(=O)NCC[N+](CC)(CC)Cc1ccccc1Cl)Cc1ccccc1Cl`, the Potency result was “inactive”.
Turning to `C=C(C)[C@@H]1CCC2=CCC[C@@H](C)[C@]2(C)C1`, the Potency was 27.3 µM (active).
In the case of `NC1[C@H]2CN(c3nc4c(cc3F)c(=O)c(C(=O)O)cn4-c3ccc(F)cc3F)C[C@@H]12` (stereo not given in full), the Potency is 6.68 µM (active).
Turning to `CC(=O)OCC[N+](C)(C)C`, the Potency entry was “inactive”.
For the compound `COc1ccccc1Oc1c(NS(=O)(=O)c2ccc(C(C)(C)C)cc2)nc(-c2ncccn2)nc1OCCO`, the Potency entry is “inactive”.
With `O=c1c(O)c(-c2ccc(O)cc2)oc2cc(O)cc(O)c12`, the Potency is 11.6 µM (active).
`CCOC(=O)c1ccccc1C(=C1C=C(Br)C(=O)C(Br)=C1)c1cc(Br)c(O)c(Br)c1`: the Potency result was “inactive”.
For the compound `CO/N=C(/C(=O)N[C@@H]1C(=O)N2C(C(=O)O)=C(COC(N)=O)CS[C@H]12)c1ccco1`, the Potency entry was “inactive”.
As for `COC(=O)C1=C(C)NC(C)=C(C(=O)O[C@@H]2CCCN(Cc3ccccc3)C2)[C@@H]1c1cccc([N+](=O)[O-])c1`, the Potency is 21.1 µM (active).
As to `CN(C)CCC=C1c2ccccc2C=Cc2ccccc21`, the Potency was 8.41 µM (active).
Next, `O=C(OC(=O)c1ccccc1)c1ccccc1`: “inactive”; `C[C@@H](CN(C)C)CN1c2ccccc2Sc2ccccc21`: 11.4 µM (active).
Consider `CC(C)=CC(=O)C=C(C)C`, for which the Potency result is “inactive”.
For the compound `CCOc1ccc(Cc2nccc3cc(OCC)c(OCC)cc23)cc1OCC`, the Potency was 5.07 µM (active).
Next, `Nc1cccc2c1CN(C1CCC(=O)NC1=O)C2=O` (stereo not given): “inactive”.
In the case of `CC(=O)Oc1ccc([N+](=O)[O-])cc1CCl`, the Potency was 1.72 µM (active).
Consider `O=C1Cc2ccccc2N1c1c(Cl)cccc1Cl`, for which the Potency is 34.4 µM (active).
Consider `COc1cc(Nc2c(C#N)cnc3cc(OCCCN4CCN(C)CC4)c(OC)cc23)c(Cl)cc1Cl`, for which the Potency is 2.98 µM (active).
As to `COc1cc(C(=O)NC2CCN(C)CC2)ccc1Nc1ncc2c(n1)N(C1CCCC1)CC(F)(F)C(=O)N2C`, the Potency is 0.0025 µM (active).
With `CCCCC(CC)CN` (stereo not given), the Potency was 62.3 µM (active).
Regarding `O=C(O)c1cccc(-c2noc(-c3ccccc3F)n2)c1`, the Potency result was “inactive”.
`CC1(C)S[C@@H]2[C@H](NC(=O)C(c3ccccc3)S(=O)(=O)O)C(=O)N2[C@H]1C(=O)O` (stereo not given in full): the Potency entry was “inactive”.
For the compound `NNC(=O)CP(=O)(c1ccccc1)c1ccccc1`, the Potency entry is “inactive”.
As for `CC(C)(O)c1ccc(CNC(=O)c2cccnc2Oc2ccc3nonc3c2)cc1`, the figure is 68.6 µM (active).
Take `C1C[C@@H]2[C@H]3CC[C@H](C3)[C@@H]2C1`: the Potency result was “inactive”.
Regarding `Oc1cc2c(cc1O)[C@H]1c3ccc(O)c(O)c3OC[C@@]1(O)C2`, the Potency was 22 µM (active).
In the case of `Cc1cscn1`, the Potency result is “inactive”.
For the compound `CCCCN1CCCC1C(=O)Nc1c(C)cc(C)cc1C` (stereo not given), the Potency is 23.7 µM (active).
As for `CCC1CO1` (stereo not given), the entry is “inactive”; as for `CC1(C)O[C@@H]2C[C@H]3[C@@H]4C[C@H](F)C5=CC(=O)C=C[C@]5(C)[C@H]4[C@@H](O)C[C@]3(C)[C@]2(C(=O)CO)O1`, “inactive”.
As for `Cc1cc(=O)c2c(O)c3c(O)cc(=O)c4c3c3c(cc(O)c1c23)C(C)(C)C=4O`, the figure is 1.06 µM (active); as for `C=C(C)C(=O)OCCOCCOC(=O)C(=C)C`, “inactive”.
In the case of `N#CCc1ccc(Cl)cc1Cl`, the Potency entry is “inactive”.
Regarding `OCCN1CCN(CCCN2c3ccccc3Sc3ccc(Cl)cc32)CC1`, the Potency was 2.85 µM (active).
Next, `CC(=O)[C@H]1[C@H](C#N)C[C@H]2[C@@H]3CC=C4C[C@@H](O)CC[C@]4(C)[C@H]3CC[C@@]21C`: 37.1 µM (active).
In the case of `O=C1c2ccccc2C(=O)N1CCc1noc(-c2ccc(CN3CCCCCC3)s2)n1`, the Potency was 39.7 µM (active).
As for `C[C@@H](O)[C@H]1C(=O)N2C(C(=O)O)=C([C@H]3CCCO3)S[C@H]12`, the Potency entry is “inactive”.
For `CCC(OCCCOC)OC(C)=O` (stereo not given), the Potency entry is “inactive”.
